# Reference: PubChem BioAssay AID2099 (Broad Institute, 2009)
# About 230 (0.07%) of roughly 330,000 compounds were called active.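 Rule for the calls: active = more than half of a compound's replicate wells show inhibition beyond 50%, single wells judged on their own value; inconclusive = some, but no more than half, of replicates pass 50% inhibition; inactive = no replicate passes 50% inhibition.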 For the sample, actives were picked, then their nearest neighbours and some compounds at random.
# Target: Lysine-specific demethylase 4C (Homo sapiens) (UniProt Q9H3R0)
# Assay: inhibitors of GASC-1 histone demethylase, primary screen, biochemical, fluorescence, DELFIA europium (AID 2099);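 note: signal counts dimethyl H3K9 product captured on neutravidin plate; 0% = median of DMSO wells and 100% = 0.3 times that DMSO median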
# Settings: GST-JMJD2C(1-420) H3K9me3 demethylation, at 2.35 µM, hits give high values
# Chain of Lysine-specific demethylase 4C (Homo sapiens) (Q9H3R0 1-420 limits assumed): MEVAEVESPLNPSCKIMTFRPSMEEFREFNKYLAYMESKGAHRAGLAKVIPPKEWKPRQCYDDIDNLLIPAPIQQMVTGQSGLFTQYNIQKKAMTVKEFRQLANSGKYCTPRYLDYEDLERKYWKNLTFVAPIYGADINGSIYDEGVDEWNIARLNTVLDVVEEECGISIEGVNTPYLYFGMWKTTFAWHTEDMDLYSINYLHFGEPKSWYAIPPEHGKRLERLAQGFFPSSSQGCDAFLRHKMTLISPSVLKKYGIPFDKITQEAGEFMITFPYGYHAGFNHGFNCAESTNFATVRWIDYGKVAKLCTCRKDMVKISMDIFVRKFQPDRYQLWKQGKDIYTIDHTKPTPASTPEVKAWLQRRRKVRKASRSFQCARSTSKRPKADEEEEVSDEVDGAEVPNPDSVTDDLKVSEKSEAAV
row,SMILES,inhibition
1,Cc1ccc2c(c1)=C/C(=C\c1c(O)[nH]c(=O)[nH]c1=O)C(=O)N=2,68.2% (active)
2,NCC(O)c1ccc(O)cc1 (stereo not given),4.95% (inactive)
3,COc1ccc(CN2CCN(c3ccccc3F)CC2)c(OC)c1,2.07% (inactive)
4,O=C1N=c2ccccc2=C/C1=C\c1c(O)[nH]c(=S)[nH]c1=O,0.999% (inactive)
5,O=c1[nH]c(O)c(C=Nc2cc(F)cc(F)c2)c(=O)[nH]1,8.75% (inactive)
